# Records with an inconclusive call do not appear. A number with no mark means an inactive call. The source made the active and inactive calls. Calls follow the shape of the dose curve; as a rule, active = well fitted activation curve with a large enough effect in the repeat runs; inconclusive = weak or mixed curves; inactive = no such curve, though single readings can be large or run the other way.
# Target: Nuclear receptor subfamily 1 group I member 2 (Homo sapiens) (UniProt O75469)
# Experiment: Human pregnane X receptor (PXR) small molecule agonists, qHTS assay (AID 1346982); also: nearly all actives have a fitted effect of over 35% in size
# Conditions: PXR-Luc HepG2, CYP3A4 luciferase reporter, 24 h; series mostly up to 92.4 µM; activation: at the top concentration
# Text: National Center for Advancing Translational Sciences [NCATS]
# NIH Chemical Genomics Center [NCGC]
# U.S. Environmental Protection Agency [EPA]
# National Institutes of Environmental Health Sciences [NIEHS]
# National Toxicology Program [NTP]
# The human pregnane X receptor (hPXR) regulates the expression of several drug metabolizing enzymes and induction of these proteins is a major mechanism for developing drug resistance in cancer. One such key enzyme catalyzing the drug metabolism is cytochrome P450 3A4 (CYP3A4). Changes in CYP3A4 expression affect drug metabolism, thereby reducing the therapeutic efficacy and altering toxicological response to a drug and which finally causes adverse drug interaction. To screen Tox21 libraries for compounds that activate hPXR-mediated CYP3A4 gene expression, PXR-Luc HepG2 cells were used.
# PXR-Luc HepG2 cells were dispensed at 2,000 per well in 5uL of assay medium containing 5% charcoal-stripped FBS into white solid bottom 1536-well plates (Corning Life Sciences, Corning, NY) using a Multidrop Combi (Thermo Scientific, Waltham, MA) dispenser. The assay plates were incubated at 37 C and 5% CO2 for 5hr, and then 23nL of compounds dissolved in DMSO and positive control were transferred using a Pintool station (Wako, San Diego, CA). The assay plates were incubated at 37C and 5% CO2 for 24hr. For luciferase read, 4uL of ONE-Glo reagent (Promega Corporation, Madison, WI) was added to each well of the assay plates using Flying Reagent Dispenser (FRD, Aurora Discovery, San Diego, CA) and incubated the assay plates at room temperature for 30min. The luminescence signal was quantified using a ViewLux plate reader (Perkin Elmer, Shelton, CT).
# % is scaled to controls: 0 for no effect and ±100 for the full control effect; potency is read from the fitted curve at half-maximal effect.
# Sequence of Nuclear receptor subfamily 1 group I member 2 (Homo sapiens) (O75469 whole entry, looked up): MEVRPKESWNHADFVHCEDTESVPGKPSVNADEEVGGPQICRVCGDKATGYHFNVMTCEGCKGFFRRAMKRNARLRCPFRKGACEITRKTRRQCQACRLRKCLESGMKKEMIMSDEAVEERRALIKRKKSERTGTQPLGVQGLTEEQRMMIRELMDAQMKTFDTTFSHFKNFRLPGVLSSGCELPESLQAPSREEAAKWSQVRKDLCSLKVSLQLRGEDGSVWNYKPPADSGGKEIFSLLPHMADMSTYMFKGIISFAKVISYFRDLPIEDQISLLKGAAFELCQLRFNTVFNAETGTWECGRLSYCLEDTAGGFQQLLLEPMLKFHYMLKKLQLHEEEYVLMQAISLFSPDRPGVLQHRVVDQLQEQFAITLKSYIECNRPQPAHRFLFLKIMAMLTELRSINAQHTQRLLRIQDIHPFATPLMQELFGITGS
Structure (SMILES),activation,Potency
CCCCCCCC(=O)Oc1c(Br)cc(C#N)cc1Br,14.6%,–
CC(=O)C(=O)CC(C)C,-0.824%,–
CCCCCCCCCCCCCOS(=O)(=O)O,9.63%,–
Cc1ccc(S(=O)(=O)NC(=O)NC2CCCCC2)cc1,6.04% [at 42.5 µM],–
Cc1oc(=O)oc1COC(=O)[C@@H]1N2C(=O)[C@@H](NC(=O)[C@H](N)c3ccccc3)[C@H]2SC1(C)C,-5.62% [at 42.5 µM],–
CC(=O)NCCO,-1.01%,–
CCCC(=O)OC(=O)CCC,8.43%,–
COc1cc(OC)c2ccc(=O)oc2c1,11.3%,–
CCOC(=O)N1CCC(Nc2ccc(Cl)cc2N)CC1,26.1% [at 42.5 µM],–
Cc1cccc2sc(N)nc12,–,55.1 µM (active)
CCCCC(CC)COS(=O)(=O)O (stereo not given),3.16%,–
c1ccc(CCCc2ccncc2)cc1,–,30.6 µM (active)
CCN(CC)CCNC(=O)c1cc(Cl)c(N)cc1OC,-15.3% [at 42.5 µM],–
C1=CCC2CC=CC2C1 (stereo not given),–,54.4 µM (active)
CCCCOC(=O)CCCCC(=O)OCCCC,-22.7%,–
CN=C(N)NC(=O)Nc1c(C)cccc1C,2.24% [at 42.5 µM],–
c1ccc2sc(SSc3nc4ccccc4s3)nc2c1,0% [at 19 µM],–
CC(C)C(=O)OCCOc1ccccc1,-16.8%,–
CC(C)(C)NCC(O)COc1cccc2c1C[C@H](O)[C@H](O)C2 (stereo not given in full),-3.48% [at 42.5 µM],–
CC(=O)OC(C)C[N+](C)(C)C (stereo not given),2.33% [at 42.5 µM],–

Structure (SMILES),activation,Potency
CCOc1ncc(F)c(=O)[nH]1,-7.85% [at 42.5 µM],–
BrC(Br)C(Br)Br,3.8%,–
O=C(NS(=O)(=O)/C=C/c1ccccc1)c1ccc(F)cc1Cl,–,19.3 µM (active)
O=C(O)c1ccc(O)cc1O,0.201%,–
CC1CCCC(=O)C1=O (stereo not given),9.38%,–
CCCCCCCCCCCCCC(=O)OCC(O)CO (stereo not given),16%,–
CC(C)c1ccc(C#N)cc1,-5.15%,–
CNCc1ccc(NC(=O)c2c[nH]c3c2C(=O)CCC3)cc1,–,1.09 µM (active)
NC(=O)c1ccccc1[N+](=O)[O-],-0.113%,–
CC(C)c1ccc(C(=O)N=C(N)N)cc1S(C)(=O)=O,-6.54% [at 42.5 µM],–
Oc1cccc2[nH]ccc12,-1.23% [at 42.5 µM],–
COC1CCC=CO1 (stereo not given),-0.612%,–
O=C(O)CCC(=O)c1ccc(-c2ccccc2)cc1,7.47% [at 42.5 µM],–
O=C1OC(=O)c2c(Br)c(Br)c(Br)c(Br)c21,-2.59%,–
CC(C)COC(=O)c1ccc(O)cc1,–,3.06 µM (active)
CC(C)(C)C(O)/C=C/c1ccc2c(c1)OCO2 (stereo not given),–,29.8 µM (active)
Nc1ccc(NC(=O)c2ccc(N)cc2)cc1,11.4%,–
CC(C)N(C)C,1.83%,–
CCc1ccc(C)cc1,3.9%,–
CCOC(=O)C(C)O (stereo not given),-15.8%,–
